Experiments:
Test in all cases: protein-binding microarray (PBM); PBM: ~300 nM protein, 6 mM HEPES pH 7.8, 80 mM KCl, 0.5 mM EDTA, 0.5 mM EGTA, 6% glycerol, 35 ng/ul poly-dIdC, 1% milk, 1 h, room temperature; Ap Aiptasia and Nv Nematostella (sea anemones) / Co Capsaspora / Aq Amphimedon (sponge) / Dm Drosophila / Hu human; RHD is the Rel homology domain; high values mean tight binding
Details in all cases: dsDNA, one strand shown
GST-Ap-NF-kB RHD = molecular target: T1, GST-Ap-NF-kB RHD (Exaiptasia pallida (Aiptasia), UniProt A0A913YAJ5 2-422)
T1 sequence: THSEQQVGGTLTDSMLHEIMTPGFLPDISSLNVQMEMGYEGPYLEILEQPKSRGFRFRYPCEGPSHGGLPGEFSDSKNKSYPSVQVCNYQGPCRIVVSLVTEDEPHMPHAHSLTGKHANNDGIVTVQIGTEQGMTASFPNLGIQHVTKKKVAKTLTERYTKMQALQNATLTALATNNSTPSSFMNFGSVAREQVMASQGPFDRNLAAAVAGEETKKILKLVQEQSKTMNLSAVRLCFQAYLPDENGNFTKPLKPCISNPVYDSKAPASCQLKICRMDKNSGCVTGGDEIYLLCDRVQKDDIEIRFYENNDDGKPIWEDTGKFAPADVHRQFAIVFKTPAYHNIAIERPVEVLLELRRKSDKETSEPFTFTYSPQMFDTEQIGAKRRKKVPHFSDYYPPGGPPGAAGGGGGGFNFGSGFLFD

[1] = molecular target: T2, GST-Nv-NF-kB (Cys allele) (Nematostella vectensis, UniProt E5G601 2-411)
T2 sequence: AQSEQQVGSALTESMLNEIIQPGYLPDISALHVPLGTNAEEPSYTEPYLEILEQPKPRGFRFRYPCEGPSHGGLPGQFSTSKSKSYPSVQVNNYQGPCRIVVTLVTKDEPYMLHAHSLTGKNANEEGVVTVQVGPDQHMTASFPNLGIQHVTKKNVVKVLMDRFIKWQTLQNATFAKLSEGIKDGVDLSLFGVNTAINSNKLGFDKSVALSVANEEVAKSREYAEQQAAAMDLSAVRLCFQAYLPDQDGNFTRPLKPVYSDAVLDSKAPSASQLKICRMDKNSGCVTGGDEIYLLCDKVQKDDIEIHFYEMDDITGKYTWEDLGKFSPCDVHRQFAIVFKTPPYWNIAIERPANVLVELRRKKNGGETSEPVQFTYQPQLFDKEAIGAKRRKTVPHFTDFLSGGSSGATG

GST-Co-NF-kB = molecular target: T3, GST-Co-NF-kB (Capsaspora owczarzaki, UniProt F1ARL5 200-546)
T3 sequence: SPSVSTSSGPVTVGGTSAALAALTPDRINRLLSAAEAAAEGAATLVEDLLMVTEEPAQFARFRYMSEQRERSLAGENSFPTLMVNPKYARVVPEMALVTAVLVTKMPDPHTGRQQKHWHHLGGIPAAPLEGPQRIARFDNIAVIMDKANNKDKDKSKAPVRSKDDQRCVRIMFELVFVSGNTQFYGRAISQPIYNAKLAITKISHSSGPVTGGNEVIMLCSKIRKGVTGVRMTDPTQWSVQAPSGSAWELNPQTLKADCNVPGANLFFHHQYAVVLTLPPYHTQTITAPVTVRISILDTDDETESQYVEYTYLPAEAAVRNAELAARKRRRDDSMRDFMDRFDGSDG

GST-Dm-Relish = molecular target: T4, GST-Dm-Relish (Drosophila melanogaster, UniProt Q94527 99-473)
T4 sequence: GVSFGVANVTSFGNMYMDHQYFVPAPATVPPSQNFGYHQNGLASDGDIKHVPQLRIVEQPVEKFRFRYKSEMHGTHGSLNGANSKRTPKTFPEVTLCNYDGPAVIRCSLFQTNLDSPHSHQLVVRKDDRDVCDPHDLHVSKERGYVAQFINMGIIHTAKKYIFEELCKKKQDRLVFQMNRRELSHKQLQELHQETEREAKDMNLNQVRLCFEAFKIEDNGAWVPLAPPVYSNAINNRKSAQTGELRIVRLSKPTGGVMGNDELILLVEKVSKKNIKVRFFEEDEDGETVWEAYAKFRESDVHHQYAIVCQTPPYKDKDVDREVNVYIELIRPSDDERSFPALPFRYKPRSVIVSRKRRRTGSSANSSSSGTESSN

GST-Aq-NF-kB = molecular target: T5, GST-Aq-NF-kB (Amphimedon queenslandica, UniProt A9Y5G7 2-389)
T5 sequence: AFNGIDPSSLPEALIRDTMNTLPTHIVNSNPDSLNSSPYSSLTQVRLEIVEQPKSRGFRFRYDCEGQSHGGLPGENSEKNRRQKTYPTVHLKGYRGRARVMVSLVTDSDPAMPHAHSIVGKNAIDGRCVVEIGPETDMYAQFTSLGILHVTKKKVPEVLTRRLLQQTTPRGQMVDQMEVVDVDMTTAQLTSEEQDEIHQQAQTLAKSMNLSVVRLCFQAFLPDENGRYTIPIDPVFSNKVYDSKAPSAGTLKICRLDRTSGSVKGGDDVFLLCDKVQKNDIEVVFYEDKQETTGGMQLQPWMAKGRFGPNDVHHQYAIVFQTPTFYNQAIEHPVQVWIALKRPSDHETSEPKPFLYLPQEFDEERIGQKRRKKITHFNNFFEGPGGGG

GST-Hu-p50 = GST-Hu-p50 (Homo sapiens, UniProt P19838 7-356)
Sequence of GST-Hu-p50 (P19838 7-356): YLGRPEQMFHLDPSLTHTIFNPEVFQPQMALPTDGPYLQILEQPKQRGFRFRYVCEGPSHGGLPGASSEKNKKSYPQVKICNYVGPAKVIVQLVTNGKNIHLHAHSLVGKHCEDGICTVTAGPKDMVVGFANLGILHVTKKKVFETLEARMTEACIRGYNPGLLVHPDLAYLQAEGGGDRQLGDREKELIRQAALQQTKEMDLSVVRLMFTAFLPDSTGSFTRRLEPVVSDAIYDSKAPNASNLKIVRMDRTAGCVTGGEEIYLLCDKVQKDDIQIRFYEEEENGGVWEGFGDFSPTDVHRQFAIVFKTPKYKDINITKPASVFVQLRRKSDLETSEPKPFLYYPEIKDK

Sequence | binding signal (GST-Ap-NF-kB RHD) | binding signal [1] | binding signal (GST-Co-NF-kB) | binding signal (GST-Dm-Relish) | binding signal (GST-Aq-NF-kB) | binding signal (GST-Hu-p50)
CCGATTAACATCAGGGCACCCCCTGATGTTAATCGGGTCTTGATTCGCTTGACGCTGCTG | 6.14 z-score | 4.52 z-score | 2.4 z-score | 8.28 z-score | 7.23 z-score | 4.75 z-score
CCGATTAACATCAGGAGTCCCCCTGATGTTAATCGGGTCTTGATTCGCTTGACGCTGCTG | 8.32 z-score | 6.17 z-score | 4.42 z-score | 8.71 z-score | 6.95 z-score | 5.55 z-score
CCGATTAACATCAAAAACCACCCTGATGTTAATCGGGTCTTGATTCGCTTGACGCTGCTG | 4.27 z-score | 3.46 z-score | 2.76 z-score | 7.76 z-score | 4.53 z-score | 5.64 z-score
CCGATTAACATCAAATTCCCTTATGATGTTAATCGGGTCTTGATTCGCTTGACGCTGCTG | 3.4 z-score | 5.97 z-score | 2.16 z-score | 3.37 z-score | 5.01 z-score | 4.42 z-score
CCGATTAACATCAGAAAGTTCCCTGATGTTAATCGGGTCTTGATTCGCTTGACGCTGCTG | 4.17 z-score | 4.74 z-score | 3.54 z-score | 6.32 z-score | 5.8 z-score | 4.18 z-score
CCGATTAACATCAATAAAATCCCTGATGTTAATCGGGTCTTGATTCGCTTGACGCTGCTG | 4.23 z-score | 4.4 z-score | 2.13 z-score | 6.47 z-score | 4.79 z-score | 4.24 z-score
CCGATTAACATCAAACCACCCCCTGATGTTAATCGGGTCTTGATTCGCTTGACGCTGCTG | 3.91 z-score | 3.14 z-score | 3.81 z-score | 2.92 z-score | 3.77 z-score | 4.3 z-score
CCGATTAACATCAAAATCACCCCTGATGTTAATCGGGTCTTGATTCGCTTGACGCTGCTG | 4.66 z-score | 2.97 z-score | 5.02 z-score | 5.22 z-score | 3.41 z-score | 4.39 z-score
CCGATTAACATCAGGGGGAGGGATGATGTTAATCGGGTCTTGATTCGCTTGACGCTGCTG | 4.44 z-score | 4.45 z-score | 5.87 z-score | 3.28 z-score | 4.21 z-score | 4.01 z-score
CCGATTAACATCAGATCCCCCCCTGATGTTAATCGGGTCTTGATTCGCTTGACGCTGCTG | 8.16 z-score | 5.56 z-score | 6.72 z-score | 5.21 z-score | 5.39 z-score | 5.36 z-score
CCGATTAACATCAAAAGCCCCCATGATGTTAATCGGGTCTTGATTCGCTTGACGCTGCTG | 5.8 z-score | 6.19 z-score | 2.08 z-score | 6.91 z-score | 6.49 z-score | 6.29 z-score
CCGATTAACATCACACTCCCCCCTGATGTTAATCGGGTCTTGATTCGCTTGACGCTGCTG | 5.44 z-score | 4.08 z-score | 6.07 z-score | 3.37 z-score | 3.93 z-score | 5.38 z-score
CCGATTAACATCACGGGAAGTACTGATGTTAATCGGGTCTTGATTCGCTTGACGCTGCTG | 1.21 z-score | 1.43 z-score | 1.57 z-score | 8.29 z-score | 3.28 z-score | 1.09 z-score

Reference: paper PMC5700166
